Only some compounds are listed: those with a hit (about 6.8% of all), similar ones and a draw of the others.
Spn MK inh: S. pneumoniae MK inhibitors, primary screen, biochemical, PK/LDH-coupled NADH absorbance; purified MK, PK/LDH-coupled NADH absorbance 340 nm; inhibition, % at 10 µM; actives 0.48% (n = 65,000);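 active = ranked among the strongest by inhibition in the single 10 µM screen, a fixed top-ranked set picked for dose follow-up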
Spn PMK inh: S. pneumoniae PMK inhibitors, primary screen, biochemical, mevalonate pathway, pilot trial included | actives 0.49% (n = 65,000) | inhibition, % at 10 µM | purified PMK, PK/LDH-coupled NADH absorbance 340 nm;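 active = top-ranked compounds by inhibition in the single 10 µM screen, taking a fixed number of the strongest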;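 also: 0% = full reaction with DMSO carrier and 100% = background rate without enzyme reaction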
Autofluor 339: intrinsic fluorescence of library compounds, ex339/em460 – biochemical, MLSMR library, data from DPM-DC assay, artefact control, profiling panel; compound autofluorescence, ex339/em460 nm, NADH buffer; stronger effect = higher value; 1 = no-compound wells, NADH background; fluorescence fold increase at 10 µM; actives 5.5% (n = 65,000);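 active = at 10 µM, mean starting fluorescence two-fold or more over control wells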;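 also: signal is the first read of a kinetic run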
Abs 340nm: compound light absorbance at 340 nm, profiling panel, artefact control, biochemical, MLSMR library, data from PS, PMK, MK assays; 65,000 tested, under 10 active; compound absorbance at 340 nm, fold over control; AID 708, 2007; fold change at 10 µM;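 active = at 10 µM dose, initial 340 nm absorbance at least 2 fold that of control wells; inactive = change under 2 fold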;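 also: initial absorbance extrapolated from kinetic A340 decline of NADH oxidation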
NADH coupling: inhibitors of PK/LDH coupling enzymes, profiling panel, artefact control, biochemical, MLSMR library | actives 0.02% (n = 65,000) | coupled PK/LDH NADH assays, four targets | IC50, µM (highest dose often 10 µM), inactives show at the highest dose inhibition;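 active = single-dose screening hits from any of four coupled enzyme assays that gave an IC50 when retested across doses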;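 also: the DPM-DC format reads NADH fluorescence rather than 340 nm absorbance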
DPM-DC inhibit: S. pneumoniae DPM-DC inhibitors, primary screen, biochemical, PK/LDH-coupled NADH fluorescence. diphosphomevalonate decarboxylase (Streptococcus pneumoniae D39). purified DPM-DC. calls only at 10 µM. actives 0.49% (n = 65,000). AID 556, 2006;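 active = the 320 compounds with the highest percent inhibition in the single-dose primary screen, excluding strongly autofluorescent ones, cut at about 32% in these data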;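 also: kinetic rate of NADH fluorescence loss reporting ADP formed by the decarboxylase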
* = called active by the depositor; i = inactive; · = no result given; + = active, no number.

SMILES	Spn MK inh	Spn PMK inh	Autofluor 339	Abs 340nm	NADH coupling	DPM-DC inhibit
CC(=O)c1ccc(OCCCC(=O)OCC(=O)N2CCN(c3ccccc3)CC2)cc1	3	11	1.1	1	5%	i
O=C(NC1CCCC1)c1ccc2nc(-c3ccco3)c(-c3ccco3)nc2c1	20	19	2.9*	1	17%	i
c1ccc(-n2nc3c(ccc4cnnc43)[nH]2)cc1	13	5	4*	1	9%	·
CCN1C(=O)CSc2ccc(C(=O)NCCCN3CCOCC3)cc21	0	17	1.1	0.99	6%	i
O=C(NCc1cn2ccccc2n1)c1ccc(Br)o1	3	8	1.1	1	4%	i
Cc1ccc(CN2CCN(C(=O)C3CCC3)CC2)cc1	8	+	1	1	6%	i
COc1ccc(-c2nc(C#N)c(NCc3ccccc3Cl)o2)cc1	3	0	3.1*	1.1	1%	i
COc1ccc(-n2nnc3c(SCC(=O)N4CCCc5ccccc54)ncnc32)cc1	0	9	1.1	1	3%	i
CCOC(=O)c1ccc(NC(=O)c2ccc3c(c2)OCO3)cc1	3	4	1.1	1.1	2%	i
CCN(CCO)c1ccc(-n2c(N)c(C(=O)OC)c3nc4ccccc4nc32)cc1	0	19	1.1	1.1	6%	i
O=C(Nc1ccc2nc(-c3cccs3)[nH]c2c1)c1cccs1	9	3	2.4*	1.2	12%	i
CCCn1nc(-c2ccccc2)c2nc3ccccc3nc21	3	8	2.4*	1.1	4%	i
Cc1ccc(S(=O)(=O)N(Cc2cc3cc4c(cc3[nH]c2=O)OCCO4)CC2CCCO2)cc1 (stereo not given)	6	2	3.5*	1.1	4%	·
O=S(=O)(c1ccc2nc(-c3ccco3)c(-c3ccco3)nc2c1)N1CCOCC1	13	11	2.2*	1	10%	i
Nc1nc2c(c3c1c(=O)oc1ccccc13)CCCCC2	4	12	2.2*	1.1	8%	·
CC(=O)OC1(C(F)(F)F)Oc2ccccc2NC1=O (stereo not given)	6	7	1.1	1	4%	i
CCOC(=O)C1CCCN(C(=O)CNC(=O)Cn2ccc3ccccc3c2=O)C1 (stereo not given)	12	0	1.1	1.1	4%	i
CCOC(=O)c1c(NC(=O)c2ccco2)sc2c1CCCC2	7	10	2.1*	1.1	9%	·
CCN(CC)C(=O)CSc1ncnc2c(-c3cccs3)nsc12	0	10	2.6*	1.1	11%	i
N#Cc1cnc(SCCc2ccccc2)nc1N	0	14	1.3	1	3%	i
COc1ccc(-c2nc(NC(=O)CSc3nnc(C)s3)ns2)cc1	7	2	2.8*	1.1	13%	i
CN(C(=O)C1CCCO1)c1nnc(-c2ccccn2)s1 (stereo not given)	1	0	4.8*	1.2	1%	·
COCC(=O)Nc1nc2n(n1)C(c1ccc(Cl)cc1)CC(c1ccc(OC)cc1)N2 (stereo not given)	10	6	2.5*	0.99	12%	i
CC1CCc2nc(N)c(C#N)c(-c3cccnc3)c2C1 (stereo not given)	8	0	2	1.1	9%	i
O=C(CSc1ccc2nnc(-c3cccnc3)n2n1)NCC1CCCO1 (stereo not given)	5	0	1.9	1.1	7%	i
SMILES	Spn MK inh	Spn PMK inh	Autofluor 339	Abs 340nm	NADH coupling	DPM-DC inhibit
COc1ccc(N2CCN(c3cc(C)c4ccc(O)cc4n3)CC2)cc1	0	5	2.1*	1.1	3%	·
CC(=O)Nc1ccc(NC(=O)CN(c2ccccc2Cl)S(C)(=O)=O)cc1	7	2	1.1	1	6%	i
CCOc1ccc2nc(-c3ccccc3)[nH]c2c1	10	4	4*	0.99	7%	·
Cc1cc(NS(=O)(=O)c2ccc(-c3ccccc3)cc2)no1	9	0	0.98	1	4%	i
CCN(CC)c1nc(N)c2c(N)n(-c3ccccc3C)c(=S)c(C#N)c2c1C#N	4	16	1.8	1	8%	i
Cc1cc(=O)n2nc(N3CCC(C(=O)NCCC4=CCCCC4)CC3)sc2n1	0	2	1.1	1	1%	i
c1coc(CNc2nc(N3CCCCC3)nc3ccccc23)c1	13	13	3.7*	0.99	13%	·
COc1ccc(-c2nc(C#N)c(NCC3CCCO3)o2)cc1OC (stereo not given)	8	0	3.9*	1.1	4%	·
COc1cccc2cc(C(=O)N3CCc4ccccc4C3)c(=O)oc12	5	9	1.2	1.1	5%	i
O=C1NCCN1C(=O)C12CC3CC(CC(C3)C1)C2	0	10	1.1	1	3%	i
CC(C)C(=O)Nc1cc2c(cc1C(=O)c1ccccc1)OCCO2	8	3	1.1	0.99	4%	i
Cc1ccc(S(=O)(=O)c2cc3c(=O)n4cccc(C)c4nc3n(CC3CCCO3)c2=N)cc1 (stereo not given)	7	6	1.5	1	10%	i
Cc1sc(NC(=O)CSc2nnc(COc3ccccc3)n2C)c(C#N)c1C	9	17	2.1*	1	5%	i
CN(C)S(=O)(=O)c1cc(S(=O)(=O)N(C)C)c(Cl)cc1N	4	0	1.1	1	1%	i
CC(C)NC(=O)CSc1nnc(-c2ccc(C(C)(C)C)cc2)n1C	0	15	1.1	0.99	2%	i
CC(C)OC(=O)C1C(=O)CC(C)(O)C(C(=O)OC(C)C)C1c1cccnc1 (stereo not given)	0	27*	1.1	1	9%	i
COc1ccc(-c2ncc3ccccn23)cc1	12	11	3.2*	1.1	12%	·
Clc1ccc(OCCCn2cncn2)cc1Cl	7	5	1	1	3%	i
COc1ccc(NC(=O)c2cnc3ccccn3c2=O)cc1OC	9	2	1	1.1	6%	i
COc1ccc(CN2CCN(c3ncccn3)CC2)c(OC)c1	49*	16	1.1	1.1	22%	i
COc1cc(OC)c(NC(=O)c2ccco2)cc1Cl	9	5	1	0.99	11%	i
CCCS(=O)(=O)c1c(S(=O)(=O)CCC)c2c3ccccc3ccn2c1C(N)=O	7	9	0.99	1	8%	i

Assay outcomes as filed in PubChem.
